Screening data: PubChem BioAssay, Broad Institute
miR122 inh = activators of miR-122 sensor in Huh7 cells; activation, % at 12.5 µM; Huh7 psiCHECK-miR122 Renilla luciferase sensor, 48 h; 0.14% of 340,000 active;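 active means mean activation of 30% or more, with every replicate also reaching 30%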;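 further: higher luciferase signal means stronger suppression of miR-122 activity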
A number is an active result; n = inactive. Shown is part of a subset that was picked to be rich in hits.

SMILES	miR122 inh
COc1ccc(NS(=O)(=O)c2ccc(OC)c3ccccc23)cn1	n
Cc1sc2ncnc(N/N=C/c3ccccc3O)c2c1C	36.5
CC(=O)N(C)C[C@@H]1Oc2cc(C#C[C@@H](C)O)ccc2S(=O)(=O)N([C@@H](C)CO)C[C@@H]1C	n
CCOc1ccc(S(=O)(=O)Nc2cc(C)ccn2)c2ccccc12	n
C[C@@H]1CN([C@H](C)CO)C(=O)c2cc(-c3cncnc3)cnc2O[C@@H]1CN(C)Cc1ccncc1	n
COc1ccc(-c2cnc3c(c2)C(=O)N([C@@H](C)CO)C[C@H](C)[C@@H](CN(C)Cc2ccccn2)O3)cc1	n
CNC[C@H]1Oc2cc(C#Cc3cccc(F)c3)ccc2S(=O)(=O)N([C@H](C)CO)C[C@@H]1C	n
COc1cccc(NC(=O)N(C)C[C@H]2Oc3cc(-c4cccc(C(=O)N(C)C)c4)ccc3S(=O)(=O)N([C@@H](C)CO)C[C@@H]2C)c1	n
CCCC#Cc1cnc2c(c1)C(=O)N([C@H](C)CO)C[C@H](C)[C@H](CN(C)Cc1ccccc1F)O2	n
COc1cccc(C#Cc2ccc3c(c2)O[C@H](CN(C)S(=O)(=O)c2ccccc2F)[C@@H](C)CN([C@H](C)CO)S3(=O)=O)c1	n
COc1cccc(C(=O)Nc2ccc3c(c2)C(=O)N(C)[C@@H]2CC[C@@H](CC(=O)N[C@H](C)c4ccccc4)O[C@@H]2CO3)c1	47
CC(C)C#Cc1cnc2c(c1)C(=O)N([C@H](C)CO)C[C@@H](C)[C@@H](CN(C)C(=O)CC1CC1)O2	n
CO[C@@H]1CN(C)C(=O)c2cc(NS(=O)(=O)c3ccccc3)ccc2OC[C@H](C)N(C)C[C@H]1C	n
CC(=O)N(C[C@@H]1N[C@@H](CO)[C@H]1c1ccc(-c2ccccc2)cc1)C(C)C	66.7
C/C=C/c1cnc2c(c1)C(=O)N([C@@H](C)CO)C[C@@H](C)[C@H](CN(C)C(=O)Cc1cccnc1)O2	n
CC(C)CC#Cc1ccc2c(c1)O[C@H](CN(C)C(=O)NC1CCCC1)[C@H](C)CN([C@H](C)CO)S2(=O)=O	n
COCC#Cc1cnc2c(c1)C(=O)N([C@H](C)CO)C[C@H](C)[C@H](CN(C)C(=O)Cc1ccccc1)O2	n
CO[C@H]1CN(C)C(=O)c2ccc(NC(=O)c3ccccc3)cc2OC[C@H](C)N(C)C[C@H]1C	n
CCC(=O)Nc1ccc2c(c1)OC[C@@H](C)N(CCC(F)(F)F)C[C@@H](C)[C@@H](OC)CN(C)C2=O	n
C[C@@H]1CN([C@H](C)CO)S(=O)(=O)c2ccc(-c3cccc(C(=O)N(C)C)c3)cc2O[C@@H]1CN(C)C(=O)Nc1ccccc1	n
C[C@@H]1CN([C@H](C)CO)S(=O)(=O)c2ccc(-c3ccc(C#N)cc3)cc2O[C@H]1CN(C)C(=O)C1CC1	n
CN1C(=O)c2cc(NS(=O)(=O)c3ccc(Cl)cc3)ccc2OC[C@@H]2O[C@H](CC(=O)N3CCc4ccccc4C3)CC[C@H]21	33
COc1cccc(S(=O)(=O)N(C)C[C@H]2Oc3ncc(C#CCC(C)C)cc3C(=O)N([C@@H](C)CO)C[C@@H]2C)c1	n
C[C@H](CO)N1C[C@H](C)[C@H](CN(C)Cc2cncnc2)Oc2cc(-c3cncnc3)ccc2S1(=O)=O	n
C[C@H](O)C#Cc1ccc2c(c1)O[C@@H](CN(C)C)[C@H](C)CN([C@H](C)CO)S2(=O)=O	n
SMILES	miR122 inh
Cc1cc(C(=O)Nc2ccc3c(c2)C(=O)N(C)[C@@H]2CC[C@@H](CC(=O)N[C@H](C)c4ccccc4)O[C@H]2CO3)no1	33.3
CO[C@@H]1CN(C)C(=O)c2cc(NC(=O)NC(C)C)ccc2OC[C@H](C)N(C(=O)NC(C)C)C[C@@H]1C	n
C[C@@H]1CN([C@@H](C)CO)C(=O)c2cc(C#Cc3ccc(F)cc3)cnc2O[C@H]1CN(C)C(=O)c1ccccc1F	n
CCCCCCOc1ccc(/C(C)=N/NC2=NCCN2)cc1	65
COc1cccc(C#Cc2ccc3c(c2)O[C@@H](CN(C)C(=O)c2ccccn2)[C@@H](C)CN([C@@H](C)CO)S3(=O)=O)c1	n
C[C@@H]1CN([C@@H](C)CO)C(=O)c2cc(C#CC3(O)CCCC3)cnc2O[C@H]1CN(C)S(=O)(=O)c1ccc(F)cc1	n
CNC[C@@H]1Oc2cc(C#C[C@H](C)O)ccc2S(=O)(=O)N([C@H](C)CO)C[C@H]1C	n
C[C@@H]1CN([C@H](C)CO)C(=O)c2cc(/C=C/c3ccccc3)cnc2O[C@H]1CN(C)C(=O)C1CCOCC1	n
COc1ccc(/C=N/NC(=O)COc2ccccc2-c2ccccc2)cc1	n
C[C@H]1CN([C@@H](C)CO)S(=O)(=O)c2ccc(C#Cc3ccccc3)cc2O[C@H]1CN(C)C(=O)Nc1ccc2c(c1)OCO2	n
C[C@@H]1CN([C@H](C)CO)C(=O)c2cc(C#Cc3cccc(F)c3)cnc2O[C@@H]1CN(C)C(=O)C1CC1	n
CCCC#Cc1cnc2c(c1)C(=O)N([C@@H](C)CO)C[C@H](C)[C@@H](CN(C)Cc1ccccc1)O2	n
C[C@@H]1CN([C@H](C)CO)C(=O)c2cc(-c3cccnc3)cnc2O[C@H]1CN(C)S(C)(=O)=O	n
CCCC(=O)Nc1ccc2c(c1)OC[C@H](C)N(C)C[C@H](C)[C@H](OC)CN(C)C2=O	n
Cc1cccc(C(=O)Nc2cccc(S(=O)(=O)NCc3ccco3)c2)c1	n
COc1ccc(CN(C(=O)c2ccc(-c3ccccc3)[nH]2)C(C(=O)NCC2CCCO2)c2ccc(C)o2)cc1 (stereo not given)	n
CC(C)CC#Cc1cnc2c(c1)C(=O)N([C@@H](C)CO)C[C@@H](C)[C@@H](CN(C)C(=O)NC1CCCC1)O2	n
COc1cccc(C#Cc2ccc3c(c2)O[C@H](CN(C)C(=O)CN2CCOCC2)[C@@H](C)CN([C@@H](C)CO)S3(=O)=O)c1	n
C[C@@H]1CN([C@@H](C)CO)C(=O)c2cc(C#Cc3ccc(F)cc3)cnc2O[C@@H]1CN(C)C(=O)c1ccccc1F	n
C/C=C/c1ccc2c(c1)O[C@H](CN(C)C(=O)CC1CC1)[C@@H](C)CN([C@@H](C)CO)S2(=O)=O	n
CN(C[C@@H]1[C@@H](c2ccccc2)[C@@H](CO)N1Cc1ccccn1)S(C)(=O)=O	n
C[C@@H]1CN([C@@H](C)CO)C(=O)c2cc(C#CCc3ccccc3)cnc2O[C@@H]1CN(C)CC1CCOCC1	n
C[C@H](CO)N1C[C@H](C)[C@H](CN(C)Cc2ccccn2)Oc2cc(-c3ccncc3)ccc2S1(=O)=O	n
Cc1cc(C)cc(N=c2c([N+](=O)[O-])nn(-c3ccc4c(c3)OCCO4)n2O)c1	42
CC(C)C#Cc1ccc2c(c1)O[C@H](CN(C)Cc1ccncc1)[C@@H](C)CN([C@H](C)CO)S2(=O)=O	n
SMILES	miR122 inh
O=C(Nc1ccc(Cn2cccn2)cc1)c1ccc(COc2ccccc2Br)cc1	31.5
CCc1ccc(NC(=O)CN2CCc3ccccc3C2)cc1	n
CC(C)NC(=O)Nc1ccc2c(c1)C(=O)N(C)[C@@H]1CC[C@H](CC(=O)NCC(F)(F)F)O[C@H]1CO2	36.7
COc1cccc(CNC(=O)C[C@H]2CC[C@@H]3[C@@H](COc4ccc(NC(C)=O)cc4C(=O)N3C)O2)c1	53
C[C@@H]1CN([C@@H](C)CO)C(=O)c2cc(-c3cccc(F)c3)cnc2O[C@H]1CN(C)Cc1cncnc1	n
C[C@@H]1CN([C@@H](C)CO)S(=O)(=O)c2ccc(C#Cc3ccccc3F)cc2O[C@@H]1CN(C)C(=O)Cc1ccncc1	57
COc1ccc(C#Cc2ccc3c(c2)O[C@@H](CN(C)C(=O)NC2CCCCC2)[C@@H](C)CN([C@@H](C)CO)S3(=O)=O)cc1	n
CC(C)C#Cc1cnc2c(c1)C(=O)N([C@H](C)CO)C[C@@H](C)[C@@H](CN(C)Cc1ccccn1)O2	n
